Bioassay records: PubChem, several laboratories
MITF TRPM1 HTS = activators of MITF-driven TRPM1 promoter reporter, primary screen, cell-based, SK-MEL-5, luciferase, single point. hit rate 0.75% among 300,000. AID 588334, 2011. SK-MEL-5 TRPM1-promoter luciferase, 24 h; % of positive control, neutral wells = 0. activation, % at 12.5 µM;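 active = mean activation of at least 80% with every replicate also reaching 80%; inconclusive = mean reaches 80% but some replicate falls short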
FGF22 binding = binders of human FGF22 protein, primary screen, FGF22 synaptogenesis inhibitor project, biophysical, thermal shift, single point | AID 651658, 2012 | activity (Tm shift, normalised), % at 9.99 µM | recombinant FGF22 thermal shift, SYPRO orange fluorescence; percent of sucrose octasulfate shift, DMSO zero | Fibroblast growth factor 22 (Homo sapiens), Q9HCT0 | hit rate 1.5% among 340,000;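 active = mean Tm shift, scaled 0 neutral to 100 positive control, at about 1.3% or above, every replicate too, limit read from the data; inconclusive = no clear call, values can overlap the other calls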
MLL AF4-AF9 inh = inhibitors of AF4 peptide binding to AF9, primary screen, biochemical, AlphaScreen, biotin-AF4 peptide, FLAG-AF9, single point; Protein AF-9 (Homo sapiens), P42568; inhibition, % at 10 µM; hit rate 0.47% among 350,000;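 active = every replicate reaching a set inhibition limit, whatever the replicate mean, cut at about 25% in these data; inconclusive = mean inhibition reaches that limit but some replicates miss it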
Wnt bcat act = Wnt/beta-catenin pathway activators, primary screen, cell-based, plate reader, single point; AID 743398, 2014; hit rate 1.2% among 300,000; activation, % at 9.35 µM; Wnt/beta-catenin reporter cell assay, activator; in the data active = activation above about 30%, passing the limit was not always enough; inconclusive = no clear call, values can overlap the other calls
esBAF inh = Bmi1 luciferase reporter increase in mESCs, primary screen, esBAF inhibitor project, mouse ES cells, Bmi1 luciferase knock-in, single point; 24 h; 100% = twice the neutral-well signal; reporter increase, % at 12.5 µM; hit rate 2% among 350,000; in the data active = activation above about 40%; inconclusive = no clear call, values can overlap the other calls;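 note: a rise in the Bmi1 reporter signal indicates esBAF inhibition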
SMARCA2 act = SMARCA2 (BRM) function activators, primary screen, cell-based, luminescence, high throughput | AID 652017, 2013 | hit rate 1% among 370,000 | MG213 cells, MMTV-luciferase reporter, dexamethasone, overnight | activation, % at 9.1 µM; in the data active = activation above about 7.8%
Numbers stand for hits; - = inactive; ? = inconclusive; . = no result given. The list is not random: actives were taken first. Their share in the collection is about 4.3%.

SMILES	MITF TRPM1 HTS	FGF22 binding	MLL AF4-AF9 inh	Wnt bcat act	esBAF inh	SMARCA2 act
CC(C)(C)C(=O)NC(=S)Nc1ccccn1	-	-	-	-	-	-
O=S(=O)(c1ccc(-c2nnc(SCc3ccccc3)o2)cc1)N1CCCC1	-	.	.	-	-	-
COc1cccc(NC(=O)c2cc3ccccc3cc2OC)c1	.	-	-	49	50	-
COc1ccccc1C(=O)NCC(=O)Nc1ccc2c(c1)OCO2	-	-	-	-	-	-
CN1CCN(C(=O)C[C@@H]2CC[C@@H]3[C@H](COC[C@@H](O)CN3C(=O)Nc3ccc(F)cc3)O2)CC1	.	-	-	.	-	.
Cc1cc(N)n(-c2ccc(C(=O)O)cc2)n1	-	42.9	-	-	-	-
COc1cccc(N/N=C/c2cccc(Br)c2O)c1	-	-	.	34.6	52.7	-
C=CCSc1nc2c(cnn2-c2ccccc2)c(=O)n1N	.	-	-	56	.	-
O=C(NCc1cn(-c2ccccc2)nc1-c1ccccc1)c1cc([N+](=O)[O-])cc([N+](=O)[O-])c1	-	.	.	-	-	-
CN(C)CCCOc1ccc(-c2cccc3nncn23)cn1	.	43.4	-	-	-	-
C=CCNc1nc(C(=O)OCC)nc2ccccc12	-	-	-	-	.	-
Cc1ccc(N(C(=O)c2csnn2)C(C(=O)NC(C)(C)C)c2ccncc2)cc1 (stereo unspecified)	-	-	-	-	-	-
Cc1ccc2nc(-c3ccc(Cl)cc3)c(Cc3ccccc3C(F)(F)F)n2c1	.	-	-	-	49.6	-
CC(C)OC(=O)CSc1nnnn1-c1ccc2c(c1)OCCO2	-	.	.	-	69	-
CCNC(=O)Nc1ccc2c(c1)C(=O)N(C)[C@H]1CC[C@H](CC(=O)Nc3ccccc3Cl)O[C@@H]1CO2	.	-	-	.	-	.
c1ccc(CNc2ncnc3c2ncn3C2CCCCO2)cc1 (stereo unspecified)	-	.	.	-	46	-
CNC(=O)c1c(NC(=O)c2nc3ccccc3s2)sc2c1CCC2	?	.	.	.	74.8	.
COC(=O)c1ccc(C(=O)Nc2ccc(C(C)C)cc2N)cc1	-	-	-	.	47	-
Cc1noc(C)c1NC(=O)Nc1cccc2c1O[C@H](CN(C)C(=O)NC(C)C)[C@@H](C)CN([C@@H](C)CO)C2=O	.	-	-	.	-	.
CC(C)C#Cc1ccc2c(c1)O[C@H](CN(C)Cc1cccnc1)[C@@H](C)CN([C@H](C)CO)S2(=O)=O	.	-	-	.	-	.
Cc1ccsc1/C=C1\Oc2cc(O)ccc2C1=O	.	-	-	-	51	-
O[C@@H]1C[C@H](c2ccccc2)N(CC2CCCCC2)C[C@H]1n1cc(C2CC2)nn1	.	-	-	-	-	-
CNC[C@@H]1Oc2ccc(NC(=O)c3ccncc3)cc2CC(=O)N([C@@H](C)CO)C[C@H]1C	.	-	-	.	-	.
Cc1ccc2nc(Cl)c(/C=C/C(=O)c3ccco3)cc2c1	.	-	-	-	50.0	-
CCC(=O)N1CCCCN2[C@@H](CO)[C@H](c3ccc(/C=C/c4ccccc4)cc3)[C@@H]2C1	.	-	-	.	.	.
SMILES	MITF TRPM1 HTS	FGF22 binding	MLL AF4-AF9 inh	Wnt bcat act	esBAF inh	SMARCA2 act
COCCNC(=O)C[C@H]1C[C@H]2c3cc(NC(=O)Nc4ccc(C(F)(F)F)cc4)ccc3O[C@H]2[C@@H](CO)O1	.	-	-	.	-	.
O=C(NOCc1ccccc1)c1ccc([N+](=O)[O-])cc1	-	-	-	38	-	-
N#C[C@@H]1[C@H](c2ccc(C#CC3CCCC3)cc2)[C@H](CO)N1C(=O)Cc1ccccn1	.	.	-	.	.	.
COc1ccccc1C(=O)O/N=C(\N)c1ccccn1	.	-	-	54	-	-
CC(NS(=O)(=O)c1ccccc1)C(=O)Nc1ccc(S(N)(=O)=O)cc1 (stereo unspecified)	.	.	.	.	-	-
CC(=O)Nc1ccc(C(=O)OCC(=O)N2CCCC2)cc1	-	-	-	-	-	-
C/C=C/c1cnc2c(c1)C(=O)N([C@@H](C)CO)C[C@@H](C)[C@H](CN(C)C(=O)Nc1c(C)noc1C)O2	.	-	-	.	-	.
